# OvCa metastasis: Primary qHTS assay for Inhibitors of ovarian cancer metastasis using an organotypic tumor microenvironment (TME) model. AID 1963576, 2024. Potency, µM (doses to about 45.8 µM), without a hit: at the top dose activity change, negative = inhibition, hits mostly inhibitors. SKOV3ip1-GFP adhesion/invasion on 3D omental model, fluorescence. 46,000 compounds, 0.1% hits;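 note: plate controls were DMSO wells for no effect and tomatine positive control wells for full effect; nearly all actives have a fitted effect of over 65% in size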
#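 Primary human omental fibroblast/mesothelial 3D culture pre-formed 48 h. SKOV3ip1-GFP cells added with compounds (0.36-46 umol/L), incubated 2 h RT/16 h 37 C, fixed; GFP cells quantified at 488/509 nm.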
# FH mod: Identification of activators of human fumarate hydratase by quantitative high-throughput screening; Fumarate hydratase, mitochondrial (Homo sapiens), P07954; Potency, µM (doses to about 79.9 µM), for the others: at the highest dose activity change, negative = inhibition, actives largely listed as inhibitors; 54,000 compounds, 0.22% hits; FH coupled MDH/diaphorase resazurin fluorescence, 15 min; note: the screen sought activators but most active calls are inhibition curves; nearly all actives have a fitted effect of over 45% in size
# Target sequence (P07954 whole entry, looked up): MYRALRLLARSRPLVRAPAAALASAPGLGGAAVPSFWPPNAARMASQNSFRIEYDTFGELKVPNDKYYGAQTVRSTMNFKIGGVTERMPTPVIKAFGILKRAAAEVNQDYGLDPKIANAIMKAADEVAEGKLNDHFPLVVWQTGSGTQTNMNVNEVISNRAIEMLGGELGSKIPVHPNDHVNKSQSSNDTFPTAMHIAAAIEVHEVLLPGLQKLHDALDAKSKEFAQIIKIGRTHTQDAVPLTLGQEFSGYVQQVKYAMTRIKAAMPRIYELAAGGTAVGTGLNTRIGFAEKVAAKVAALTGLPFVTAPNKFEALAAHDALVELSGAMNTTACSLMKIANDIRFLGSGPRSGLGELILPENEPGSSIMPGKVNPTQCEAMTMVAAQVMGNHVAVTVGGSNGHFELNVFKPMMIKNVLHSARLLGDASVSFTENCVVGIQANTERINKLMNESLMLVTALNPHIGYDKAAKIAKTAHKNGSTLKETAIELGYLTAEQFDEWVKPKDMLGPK
# p53null 32C kill: qHTS Screen for Compounds that Selectively Target Cancer Cells with p53 Mutations: Cytotoxicity of p53 Null Cells at the Permissive Temperature; H1299-neo p53 null cells, ATP luminescence, 24 h, 32C; Potency, µM (titrated, usually from 46.1 µM), without a hit: top-dose activity change, negative = cytotoxicity, usual class: cytotoxic; 55,000 compounds, 0.62% hits; AID 903, 2007;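 note: 0% = DMSO only and -100% = full killing by 100 µM tamoxifen; nearly all actives have a fitted effect of over 55% in size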
#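 H1299-neo (p53 null) cells, 600/well, treated 24 h at 32C with compound up to 46 uM; ATPlite luminescence viability, normalized to DMSO and 100 uM tamoxifen; AC50 by Hill fit.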
# NTMT1 inh: Primary qHTS for Inhibitors of N-terminal methyltransferase 1 (NTMT1): MTaseGlo Assay; Potency, µM (titrated, usually from 114 µM), for inactives: top-dose activity change, negative = inhibition, most hits filed as inhibitors; N-terminal Xaa-Pro-Lys N-methyltransferase 1 (Homo sapiens), Q9BV86; 59,000 compounds, 2.5% hits; NTMT1 MTase-Glo SAH luminescence, purified enzyme; AID 1645870, 2021;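 note: plate controls were DMSO vehicle for no effect and no enzyme for full effect; nearly all actives have a fitted effect of over 65% in size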
# p53null 39C kill: qHTS Screen for Compounds that Selectively Target Cancer Cells with p53 Mutations: Cytotoxicity of p53 Null Cells at the Nonpermissive Temperature; 55,000 compounds, 0.97% hits; H1299 p53-null (neo) cells, 39C, ATPlite viability, 24 h; AID 904, 2007; Potency, µM (series often up to 46.1 µM), inactives show at the highest dose activity, negative = cell killing, actives largely listed as cytotoxic;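 note: 0% = DMSO only and -100% = full killing by 100 µM tamoxifen; nearly all actives have a fitted effect of over 50% in size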
#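 Temperature-shift cytotoxicity format: compound titrations on p53-null or A138V-expressing H1299 cells held 24 hr at 39C, cell ATP then measured, AC50 from Hill model.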
# Active calls of the source: *; i = inactive; ? = inconclusive; · = not tested or not shown; ! = not confirmed by another sample; [ ] = dose if it differs, or a comment. The entries come from a sample that favours hits as a whole. Calls come from the whole dose curve; as a rule, active = well fitted curve in the direction sought with a large enough effect; inconclusive = small, poorly fitted or top-dose-only effect, or another doubt; inactive = no such curve, though single readings can be large; an effect the other way counts as inactive or inconclusive. Unless noted, % is set by controls: 0 for no effect and ±100 for the full control effect; potency is the fitted concentration of half-maximal effect.
SMILES,OvCa metastasis,FH mod,p53null 32C kill,NTMT1 inh,p53null 39C kill
Cc1ccc(NC(=O)Nc2cn(C)c(=O)c3ccccc23)c(Cl)c1,i,28µM*[activator],-6%,12%,-2%
Cc1ccc(S(=O)(=O)Nc2nc3n(n2)C(c2ccc(Cl)cc2)C=C(c2ccccc2)N3)cc1 (centres undefined),-9%,?,22%,35µM*,7%
O=c1c(-n2ccnn2)c[nH]n1-c1cc(N2CCOCC2)ncn1,·,·,·,3µM*!,·
CNC1CCC(N(Cc2cccc(-c3ccncc3)c2)C(=O)c2sc3ccccc3c2Cl)CC1 (centres undefined),-22%,1%,·,35µM*!,·
Cc1nc(C)c(CN2CCN(C(c3ccc(F)cc3)c3ccc(F)cc3)CC2)nc1C,·,·,·,19%,·
Cc1ccc(CNC(=O)c2c[nH]n3c(=O)c(Cc4ccc(Cl)cc4)c(C)nc23)cc1,i,?,?,?,?
O=C(Nc1ccc(Cl)c(Cl)c1)Nc1nnc(-c2cccnc2)s1,·,·,·,22µM*,·
CNc1nnc(-c2ccc(N(C)C)cc2)s1,·,·,8.9µM*,·,7.9µM*
Cc1ccccc1Nc1c(-c2ccc(N3CCOCC3)cc2)nc2ncccn12,-5%,-14%,13µM*,-4%,13µM*
Cc1ccc(OCCn2c(CCNC(=O)C(C)(C)C)nc3ccccc32)cc1,·,·,·,-2%[57.5 µM],·
Cn1ncc2cc(-c3cnc(N)c(Cl)c3N3CCC4(CCNC4=O)CC3)ccc21,·,-6%,·,-6%,·
CCCCN(CCCC)S(=O)(=O)c1ccc(C(=O)Nc2sc3c(c2C(N)=O)CCN(CC)C3)cc1,8%,-4%,5%,2%,3%
CNC1CCC(N(Cc2cccc(-c3ccncc3)c2)C(=O)c2sc3c(F)ccc(F)c3c2Cl)CC1 (centres undefined),-4%,-4%,·,71µM*!,·
O=C(Nc1ccc(C(F)(F)F)cn1)N1CCN(c2ncccc2C(F)(F)F)CC1,·,1%,·,3%[57.5 µM],·
CCc1ccc(-c2cc3c(N4CCN(c5ccccc5)CC4)nccn3n2)cc1,-19%,-11%,10%,79µM*,2%
Cc1ccc(-c2cn3cccnc3n2)cc1NC(=O)Nc1ccc(F)cc1,i,-16%,3%[9.22 µM],-1%,-22%
COC(=O)[C@H](Cc1ccc(O[S+](=O)([O-])c2cccc3cnccc23)cc1)N(C)[S+](=O)([O-])c1ccc2cnccc2c1,·,·,·,2%[57.5 µM],·
CCc1ccc(CNC(=O)c2ccc3c(c2)c(C)c(C)n3Cc2ccccc2)cc1,-2%,-15%,7%,?,2%
CCN(CC)CCNC(=O)Nc1ccc2c(c1)N(Cc1ccccc1)C(=O)c1ccccc1S2,?,-6%,13%,?,18µM*
COc1cccc(CN2CCN(c3cccc(C(F)(F)F)c3)CC2)c1OC,·,·,-12%,·,-12%
COc1cccc(-c2[nH]c3c(c2-c2c(-n4cccc4)n(C)c(=O)[nH]c2=O)c(=O)[nH]c(=O)n3C)c1,8%,-2%,-9%,?,6%
CC(=O)OC/C(=C/C(=O)O)CC[C@@H]1C(C)=CC(=O)[C@@H]2C(C)(C)CCC[C@@]12C,·,0%[53.3 µM],·,3%[29.8 µM],·
CCCCCCC[N+](CC)(CC)CCCCc1ccc(Cl)cc1,·,2%[53.3 µM],·,?,·
CC1=CC(=O)CC(C)(C)C1CCC(C)O[C@@H]1O[C@H](CO[C@@H]2OC[C@@H](O)[C@H](O)[C@H]2O)[C@@H](O)[C@H](O)[C@H]1O (some centres undefined),·,-1%[53.3 µM],·,?,·
Cc1cc(Nc2cccc(C(F)(F)F)c2)nc2ccc(NC(=O)c3cncc(Br)c3)cc12,i,32µM*,-3%,2%,-20%
SMILES,OvCa metastasis,FH mod,p53null 32C kill,NTMT1 inh,p53null 39C kill
Oc1ccccc1,·,-7%[53.3 µM],·,-14%[57.5 µM],·
NC(=S)c1ccc[n+]([C@@H]2O[C@@H](COP(=O)([O-])OP(=O)(O)OC[C@H]3O[C@@H](n4cnc5c(N)ncnc54)[C@H](OP(=O)(O)O)C3O)C(O)C2O)c1 (some centres undefined),·,-8%[53.3 µM],·,·,·
CCc1ccc(S(=O)(=O)Nc2cccc(-c3ccc(N4CCCCC4)nn3)c2)s1,0%,·,16µM*,·,13µM*
CSc1ncc(C(=O)N2CCN(c3cccc(C(F)(F)F)c3)CC2)c(C)n1,-5%,-3%,-9%,18%,-11%
CCN(CC)c1ccc(C(=C2C=CC(=[N+](CC)CC)C=C2)c2cc(S(=O)(=O)O)ccc2S(=O)(=O)[O-])cc1,·,-23%[53.3 µM],·,28µM*,·
CC(C)C(C)(C)C(C)(C)C(C)(C)S,·,1%,·,32µM*,·
N#CC1=C2SCN(C3CCCCC3)CN2C(=O)CC1c1c(F)cccc1Cl (centres undefined),1%,-15%,3%,32µM*,10%
Cc1c(C)n(Cc2ccccc2)c2ccc(C(=O)OCCN(C)C)cc12,·,-8%[53.3 µM],·,5.6µM*,·
CCc1cnc2c(c1SCC(=O)N1CCCCC1)c(=O)n(C)c(=O)n2C,6%,2%,7%,-1%,3%
O=C(CCC1CCCC1)Nc1ccc(OCC(=O)N2CCOCC2)cc1,·,·,14µM*,·,?
Cc1ccc(Sc2ccc(N3CCC(C(=O)Nc4cc(C)cc(C)c4)CC3)nn2)cc1,-4%,-1%,?,14%,-23%
COc1ccc(-n2ncc3c(N4CCCCC4)ncnc32)cc1,·,·,2.5µM*,·,4µM*
O=C(COc1ccc(Cl)cc1)Nc1sc2c(c1C(=O)Nc1cccc(Cl)c1)CCCC2,-4%,3%,-3%,25µM*,4%
COCCCOc1ccnc(CS(=O)c2nc3ccccc3[nH]2)c1C (centres undefined),9%,3%,·,18µM*!,·
N#Cc1ccc(NS(=O)(=O)c2ccc(NC(=O)Cc3ccc(Cl)c(Cl)c3)cc2)cc1,·,·,·,4%,·
COc1cccc(/C=C(\C#N)c2nc3ccc(C)cc3[nH]2)c1,-15%,-11%,?,?,?
O=C(O)c1cc(-c2c(-c3ccccc3)nn3ccccc23)n[nH]c1=O,·,0%,·,-6%[57.5 µM],·
CC1=CC2/C=C(\C)CC[C@@H](O)[C@@H](O)[C@@H]3O[C@@H]3C(=O)[C@]23C(=O)N[C@@H](CC(C)C)[C@@H]3[C@@H]1C (some centres undefined),·,5%[53.3 µM],·,-17%[29.8 µM],·
COC(=O)c1ccccc1NC(=O)Nc1cccc(OCc2cc(=O)n3cccc(C)c3n2)c1,i,0%,-2%,3%,2%
CCCCCCCCCCCCCCCCCCNC(=O)OC1CCN(C(=O)OC[C@H](COC(=O)N(Cc2cccc[n+]2CC)C(=O)c2ccccc2OC)OC)CC1,·,-10%[53.3 µM],·,50µM*,·
Nc1ccc2oc(-c3ccc4nc[nH]c4c3)nc2c1,·,·,7.9µM*,·,13µM*
Cc1ccc(NC(=O)CN2C(=O)N/C(=C\c3cccn3-c3ccc(C(=O)O)cc3)C2=O)cc1,·,·,·,6%,·
CC1=C(C(=O)OC2CCCCCC2)C(c2ccc(Cl)cc2)CC(=O)N1 (centres undefined),-10%,-2%,3%,12%,-14%
Cc1cn([C@H]2C[C@H](N[S+](=O)([O-])Cc3cc(Cl)cc(Cl)c3)[C@@H](CO)O2)c(=O)[nH]c1=O,·,·,·,79µM*,·
